CHX counter: counter-screen for Shiga toxin inhibitors: cycloheximide protein synthesis inhibition | cell reporter, cycloheximide protein synthesis inhibition counterscreen | max response, % | hit rate 12% among 300,000; in the data active means max response mostly above about 13%, no sharp cut-off; inactive means mostly below about 14%; further: read at 38.3 µM for the half of the compounds with a filed dose; 0% is about no effect
LmPK inhibitor: LmPK (Leishmania mexicana) enzyme inhibition. Q27686. purified LmPK, Kinase-Glo ATP luminescence, 1 h. Potency, µM (top dose mostly 57.5 µM), inactives show at the highest dose activity change, negative = inhibition, actives largely listed as inhibitors. hit rate 0.37% among 290,000. AID 1721; further: potency means the concentration at half of the fitted maximal effect; on the % scale 0 is the no-effect control and ±100 the full control effect
Target sequence (Q27686 whole entry, looked up): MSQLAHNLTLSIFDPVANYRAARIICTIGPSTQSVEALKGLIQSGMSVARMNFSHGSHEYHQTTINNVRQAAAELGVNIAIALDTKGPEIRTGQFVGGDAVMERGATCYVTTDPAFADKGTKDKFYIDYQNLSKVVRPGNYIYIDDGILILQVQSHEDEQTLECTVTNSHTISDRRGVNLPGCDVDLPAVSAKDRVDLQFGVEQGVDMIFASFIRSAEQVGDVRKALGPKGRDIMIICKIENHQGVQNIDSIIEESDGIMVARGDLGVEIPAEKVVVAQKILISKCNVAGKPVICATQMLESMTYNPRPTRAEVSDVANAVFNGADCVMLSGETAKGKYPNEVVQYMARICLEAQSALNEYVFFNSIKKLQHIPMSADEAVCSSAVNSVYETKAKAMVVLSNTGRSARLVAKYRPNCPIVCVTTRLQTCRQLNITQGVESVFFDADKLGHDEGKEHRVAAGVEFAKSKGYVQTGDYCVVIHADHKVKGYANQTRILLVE
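qHTS format; LmPK 0.1 nM; substrates PEP 0.5 mM and ADP 0.1 mM. One-hour room-temperature incubation, then coupled luciferase luminescence; 0.5 nM enzyme wells mark activation.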
FBPA Giardia inh: inhibitors of Giardia lamblia fructose-1,6-bisphosphate aldolase; purified Giardia FBPA; Potency, µM (doses to about 59.6 µM), inactives show at the top dose activity, negative = inhibition, hits mostly inhibitors; hit rate 0.71% among 290,000; further: potency means the concentration at half of the fitted maximal effect; on the % scale 0 is the no-effect control and ±100 the full control effect; nearly all actives have a fitted effect of over 55% in size
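40 nM FBPA preincubated 10 min at RT with compound (up to 57.5 uM final), then substrate plus GAPDH/TPI/NAD/arsenate coupling and diaphorase/resazurin added. Fluorescence read after 20 min at RT, 525/598 nm.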
Sm TGR block: blocks Schistosoma mansoni thioredoxin glutathione reductase. Potency, µM (titrated, usually from 114 µM), for inactives: top-dose activity change, negative = inhibition, most hits filed as inhibitors. Q962Y6. purified TGR, DTNB reduction, TNB absorbance 405 nm. hit rate 3% among 360,000; further: potency means the concentration at half of the fitted maximal effect; on the % scale 0 is the no-effect control and ±100 the full control effect; nearly all actives have a fitted effect of over 60% in size
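First, TGR (20 nM dispensed) and NADPH were mixed with compound. Second, a 15 min room-temperature incubation followed. Third, further NADPH and then DTNB were added to start the reaction. Finally, TNB absorbance was monitored kinetically.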
Shiga inhibitor: inhibitors of Shiga toxin in Vero cells; Vero cells, Shiga toxin protein synthesis inhibition reporter; inhibition, % at 38.7 µM; hit rate 9.2% among 290,000; AID 2315; in the data active means inhibition mostly above about 28%, no sharp cut-off; inactive means mostly below about 43%; further: 0% is about no effect
Tb PYK inh: inhibitors of Trypanosoma brucei pyruvate kinase; hit rate 0.12% among 410,000; TbPYK enzyme, Kinase-Glo Plus ATP luminescence, 45 min; Potency, µM (highest dose often 76.8 µM), for inactives: top-dose activity, negative = inhibition, usual class: inhibitors; Q57TT1; further: potency means the concentration at half of the fitted maximal effect; on the % scale 0 is the no-effect control and ±100 the full control effect; nearly all actives have a fitted effect of over 50% in size
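Screened from lowest to highest concentration, compounds were pinned into TbPYK/substrate mixtures, and ADP (130 uM final) was added. Plates sat at room temperature for 45 min prior to Kinase-Glo Plus detection by luminescence.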
* marks the source's active call; other numbers are inactive results; [ ] = another dose, or the depositor's remark. This is one part of a sample in which hits are shown more often than they occur. Unless noted, the call rests on the fitted dose curve; in most records, active means well fitted curve in the direction sought with a large enough effect; inconclusive means small, poorly fitted or top-dose-only effect, or another doubt; inactive means no such curve, though single readings can be large; an effect the other way counts as inactive or inconclusive.

Screening COc1ccccc1C1CCN(Cc2cccc([N+](=O)[O-])c2)CC1 returned CHX counter -0.9, LmPK inhibitor 9.5%, FBPA Giardia inh 3.7%, Sm TGR block 1.7%, Shiga inhibitor 3.2 and Tb PYK inh 7.4%.
Screening Cc1cccc(N=c2oc3cc(O)ccc3cc2C(N)=O)c1 returned CHX counter 27.1*, LmPK inhibitor 3.2%, FBPA Giardia inh 5.7%, Sm TGR block -1.8%, Shiga inhibitor 38.8* and Tb PYK inh -0.7%.
`COc1cc(OC)c2c(c1C(CCN1CCCC(C)C1)c1ccc(N(C)C)cc1)OC(=O)CC2c1ccc(N(C)C)cc1` (stereo not drawn) gave CHX counter -3.4, FBPA Giardia inh -5.2% and Shiga inhibitor -11.0.
CC(C)Oc1ccc(C2CC(=O)N(c3ccccc3)C2=O)cc1 (stereo not drawn) was read as CHX counter 19.9*, LmPK inhibitor 3.9%, FBPA Giardia inh -2.7%, Sm TGR block -6.2%, Shiga inhibitor 44.1 and Tb PYK inh -11.1%.
For CCC1(O)CC2CN(CCc3c([nH]c4ccccc34)C(C(=O)OC)(c3cc4c(cc3OC)N(C=O)C3C(O)(C(=O)OC)C(OC(C)=O)C5(CC)C=CCN6CCC43C65)C2)C1 (stereo not drawn) the results were Tb PYK inh 6.2%.
Screening Cc1ccnc(NC(=O)c2c(O)c3ccccc3n(C)c2=O)c1 returned CHX counter 50.6*, LmPK inhibitor 3.4%, FBPA Giardia inh 1.5%, Sm TGR block 4.1% and Shiga inhibitor 71.2*.
`Cc1ccc(Nc2nc3ccccc3nc2Nc2c(C)n(C)n(-c3ccccc3)c2=O)cc1` gave CHX counter -6.2, LmPK inhibitor -0.8%, FBPA Giardia inh -0.6%, Sm TGR block -12.4%, Shiga inhibitor -18.8 and Tb PYK inh -3.0%.
Screening COC(=O)c1c(NC(=O)c2ccc(C)o2)sc2c1CCCCC2 returned CHX counter 49.5*, LmPK inhibitor -1.2%, FBPA Giardia inh -10.3%, Sm TGR block -6.7%, Shiga inhibitor 72.6* and Tb PYK inh -6.5%.
For Nc1cccc2c1C(=O)N(C(=O)/C=C/c1ccc(F)cc1)C2=O the results were CHX counter 37.3*, LmPK inhibitor -4.9%, FBPA Giardia inh -4.9%, Sm TGR block 15.0%, Shiga inhibitor 76.2* and Tb PYK inh 0.6%.
`O=C(/C=C\NCC(=O)c1ccccc1)c1ccc(F)cc1` gave CHX counter 28.3*, LmPK inhibitor -3.9%, FBPA Giardia inh -11.7%, Sm TGR block inconclusive, Shiga inhibitor 28.4 and Tb PYK inh -1.9%.
Screening O=C(NC(=S)Nc1cccc([N+](=O)[O-])c1)c1ccccc1 returned CHX counter 35.9*, LmPK inhibitor -3.2%, FBPA Giardia inh inconclusive, Sm TGR block -22.3%, Shiga inhibitor 78.5* and Tb PYK inh -7.3%.
COC(=O)c1cc(-c2ccc(Br)cc2)on1 was read as CHX counter -2.7, LmPK inhibitor -3.8%, FBPA Giardia inh 8.7%, Sm TGR block -4.4%, Shiga inhibitor -2.2 and Tb PYK inh -2.8%.
Screening CCCCCCSc1ncc(C#N)c(N)n1 returned CHX counter 29.0*, LmPK inhibitor -1.6%, FBPA Giardia inh 5.3%, Sm TGR block -12.7%, Shiga inhibitor 36.7* and Tb PYK inh -4.3%.
`CCOCCCn1c(SCC(=O)Nc2ccccc2CC)nc2ccccc2c1=O` gave Sm TGR block -3.7% and Tb PYK inh -1.0%.
CCCNC(=O)C1CCC(Cn2c(=O)c3sccc3n(CC(=O)NCc3cccc(OC)c3OC)c2=O)CC1 (stereo not drawn) was read as Sm TGR block -5.8% and Tb PYK inh 5.3%.
For O=C(Nc1c2c(nn1-c1ccc(Cl)cc1)CS(=O)(=O)C2)c1cccc(Cl)c1 the results were Sm TGR block -8.7% and Tb PYK inh 2.0%.
`CC(C)C1NC2(C(=O)c3ccccc3C2=O)C2C(=O)N(c3ccc(F)cc3)C(=O)C12` (stereo not drawn) gave CHX counter -2.4, LmPK inhibitor 1.3%, FBPA Giardia inh -2.3%, Sm TGR block 2µM*, Shiga inhibitor -13.0 and Tb PYK inh -1.7%.
For COc1ccccc1OCC(=O)NCC1CCCCC1 the results were CHX counter 12.3, LmPK inhibitor -0.9%, FBPA Giardia inh -6.1%, Sm TGR block 0.2%, Shiga inhibitor 45.8 and Tb PYK inh 4.0%.
Screening Cc1ccc(/C=N/Nc2nc(C)cc(C)n2)cc1 returned CHX counter 14.3*, LmPK inhibitor -1.2%, FBPA Giardia inh inconclusive, Sm TGR block -0.9%, Shiga inhibitor 56.7* and Tb PYK inh 5.7%.
OCCN1CCN(CC(O)COC(c2ccc(F)cc2)c2ccc(F)cc2)CC1 (stereo not drawn) was read as CHX counter -5.9, LmPK inhibitor -6.6%, FBPA Giardia inh inconclusive, Sm TGR block -20.3%, Shiga inhibitor -8.1 and Tb PYK inh 18.3%.
For Cc1ccc(C)c(S(=O)(=O)Nc2ccc(O)c(C(=O)O)c2)c1 the results were CHX counter -1.4, LmPK inhibitor 5.1%, FBPA Giardia inh 14.6%, Sm TGR block -16.7%, Shiga inhibitor -6.1 and Tb PYK inh 3.7%.
`CN(C)S(=O)(=O)c1cccc(NC(=O)c2c[nH]c3ccccc23)c1` gave CHX counter 16.3*, LmPK inhibitor -2.3%, FBPA Giardia inh -2.2%, Sm TGR block -0.6%, Shiga inhibitor 63.8* and Tb PYK inh 0.0%.
`CCOC(=O)c1ccc(NC(=O)Nn2cnnc2)cc1` gave CHX counter 9.3, LmPK inhibitor 1.3%, FBPA Giardia inh 4.1%, Sm TGR block -13.1%, Shiga inhibitor -0.7 and Tb PYK inh -3.5%.
Screening COC(=O)CN1C(=O)C2(C(C#N)=C(N)Oc3n[nH]c(-c4cccs4)c32)c2ccccc21 (stereo not drawn) returned CHX counter 0.6, LmPK inhibitor 1.1%, FBPA Giardia inh inconclusive, Sm TGR block 50.1µM*, Shiga inhibitor -12.5 and Tb PYK inh -5.2%.
Screening CC(C)(C)c1ccc(C(=O)c2c[nH]c(C(=O)NCC3CCCO3)c2)cc1 (stereo not drawn) returned CHX counter 22.4*, LmPK inhibitor 7.8%, FBPA Giardia inh -15.4%, Sm TGR block -13.7%, Shiga inhibitor 22.1 and Tb PYK inh 0.7%.
Screening CCOC(=O)Nc1cc(C(=O)OCC)c(C)nc1C returned CHX counter -5.4, LmPK inhibitor -2.7%, FBPA Giardia inh 1.2%, Sm TGR block 0.3%, Shiga inhibitor 12.4 and Tb PYK inh 1.1%.
`CCC(Nc1ccc(-c2nc(-c3ccco3)no2)cc1[N+](=O)[O-])c1ccccc1` (stereo not drawn) gave Sm TGR block -15.1% and Tb PYK inh -4.1%.
NC(=O)CSc1nc2ccc([N+](=O)[O-])cc2[nH]1 was read as CHX counter -0.5, LmPK inhibitor 3.3%, FBPA Giardia inh -9.5%, Sm TGR block 5.3%, Shiga inhibitor -13.0 and Tb PYK inh -5.2%.
`O=C(Nc1ccc(N2CCN(C(=O)c3ccco3)CC2)c(Cl)c1)c1cccs1` gave CHX counter 21.9*, LmPK inhibitor 0.2%, FBPA Giardia inh -11.0%, Sm TGR block 0.5%, Shiga inhibitor 28.9* and Tb PYK inh -4.9%.
